Assay outcomes (PubChem)
Sa growth inh – inhibitors of Staphylococcus aureus growth at 42 °C; hit rate 0.53% among 170,000; relative growth, % (concentration not given with the values); S. aureus RN4220 growth, OD600, 20 h; hits give low values;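 active = relative growth at most 50% at the other temperature and 20+ points below 30 °C, or under 10% at both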
Sa helicase inh – S. aureus DNA helicase inhibition; AID 485395; inhibition, % (no concentration beside the values); hit rate 0.05% among 120,000; purified S. aureus helicase, fluorescence unwinding assay; in the data active = inhibition above about 25%, passing the limit was not always enough
Large screens that a line does not name were inactive; ! = a repeat was not active. Many of the other results were omitted from the sample, so hits are more common in it than they were.

Clc1ccccc1C(c1ccccc1)(c1ccccc1)n1ccnc1	Sa growth inh 0.2 (no result: Sa helicase inh)
CC(=O)N1CCN(c2ccc(Oc3ccnc4cc(Cl)ccc34)cc2)CC1	none
N#Cc1c(N)n(-c2ccc(C(F)(F)F)cc2)c2nc3ccccc3nc12	none
CCS(=O)(=O)c1ncc(Cl)c(C(=O)NCc2ccccc2)n1	none (no result: Sa helicase inh)
Cc1ccc(C(=O)CSc2nnc3nc(C)cc(C)n23)cc1	none
COc1ccc(OCCCn2ccnc2)cc1	none
CN(CCOc1ccccc1)CCOc1ccccc1	none
CC(=O)N1CCN(c2ccc(OC[C@H]3CO[C@](Cn4ccnc4)(c4ccc(Cl)cc4Cl)O3)cc2)CC1	Sa growth inh 1.2! (no result: Sa helicase inh)
Cc1sc2nc(CC#N)[nH]c(=O)c2c1C	none
O=C(COC(=O)c1ccc(Br)o1)Nc1c(Cl)cccc1Cl	none
N#Cc1ccc(COC(=O)c2cccnc2N2CCOCC2)cc1	none
Cc1nc2c(C(=O)NCCc3ccccc3)c[nH]n2c(=O)c1Cc1ccc(F)cc1Cl	Sa growth inh -0.2 (no result: Sa helicase inh)
O=C(Oc1cncc(Cl)c1)c1cc2ccccc2s1	none (no result: Sa helicase inh)
CC(/C=C/c1ccc(N(C)C)cc1)=N\N=C(/N)SC1CC(=O)N(c2ccccc2)C1=O (stereo not given)	none
CC(C)CNC(=O)c1ccccc1S(=O)(=O)N1CCCCC1	Sa growth inh 49
O=C(Oc1ccccc1OC(=O)c1ccccc1)c1ccccc1	none
Cc1nc2c(C(=O)NCCc3ccc(Cl)cc3)c[nH]n2c(=O)c1Cc1ccccc1F	Sa growth inh 1.1 (no result: Sa helicase inh)
NNc1ccc2c(Cl)cc(Cl)c(O)c2n1	Sa growth inh 4.2
O=C(O)C1CCCN1C(=O)/C=C/c1ccc(F)cc1 (stereo not given)	none
N#CC(C#N)=NNc1ccc2c(c1)OCCO2	Sa growth inh -0.1
CC(=O)Nc1ccncc1NC(C)=O	none (no result: Sa growth inh)
CCN1CCOC(=O)C1CC(=O)Nc1ccccc1C(F)(F)F (stereo not given)	Sa growth inh 30 (no result: Sa helicase inh)
Cc1ccc2c(Cl)cc(Cl)c(OCC(=O)N3CCc4ccccc43)c2n1	none
O=C(Oc1cccc2cccnc12)c1ccccc1F	Sa growth inh 0.8
CCC[C@@H]1C[C@@H](C(=O)N[C@@H]([C@H]2O[C@H](SC)[C@H](O)[C@@H](O)[C@H]2O)[C@H](C)Cl)N(C)C1	Sa growth inh -0.8 (no result: Sa helicase inh)
O=C1c2ccccc2C(=O)c2c1oc1c3c(ccc21)OCN(CCC1=CCCCC1)C3	Sa growth inh 7.0
CC(=O)N/C(=C\c1ccccc1)C(=O)Nc1cc(C)cc(C)c1	none (no result: Sa growth inh)
CC(OC(=O)CSc1nc2ccccc2o1)C(=O)c1ccc(OC(F)F)cc1 (stereo not given)	none
CCN1CCc2c(OC)cccc2C1=O	none
O=C(O)c1ccccc1NS(=O)(=O)c1ccccc1	none
Cc1nc2c(C(=O)NCc3ccccc3Cl)cnn2c(C)c1Cc1ccccc1	none (no result: Sa helicase inh)
CC(C)CCN1C(=O)c2ccc(C34CC5CC(CC(C5)C3)C4)cc2C1=O	none
CCCc1cc(O)c2c(C)cc(=O)oc2c1	Sa growth inh 5.2
CCn1c(=O)c2ccccc2n(CC(=O)N2CCCCC2C)c1=O (stereo not given)	none
O=C(Cn1c(=O)oc2ccccc21)Oc1ccc2c(c1)OCO2	none
COc1cccc(CN(C)S(=O)(=O)c2ccc(C)cc2)c1	none
O=C(CSc1nnc(-c2ccc3c(c2)OCO3)o1)N1CCc2ccccc21	none
COc1ccc(Cn2c(=O)[nH]c3cc(C(=O)NC4CCCCC4C)ccc32)cc1 (stereo not given)	none
O=c1[nH]c(=O)c2nc3cc(C(F)(F)F)ccc3nc2[nH]1	Sa growth inh 2.5
c1ccc2c(OCCCCCn3ccnc3)cccc2c1	Sa growth inh -0.5
Cc1ccc(CNC(=O)c2cccc(Cn3cc(Cl)cn3)c2)cc1	none
CC(=O)NCc1ccc(C(=O)COC(=O)CSc2ncnc3sccc23)o1	none
Clc1ccc(C(Cn2ccnc2)OCc2csc3c(Cl)cccc23)c(Cl)c1 (stereo not given)	Sa growth inh 0.9 (no result: Sa helicase inh)
CCN(CC)c1ccc2c(c1)CCCN2	Sa growth inh 4.2
CCOc1ccccc1N1CCN(CC(=O)Nc2ccc3c(c2)OC(F)(F)O3)CC1	none
CS(=O)(=O)c1sc(C#N)c2c1C(=O)CCC2	Sa growth inh 0.4
COc1ccc(CCNC(=O)c2cc(C)nc3c2c(C)nn3-c2ccccc2)cc1OC	none (no result: Sa helicase inh)
CCc1c(NCc2ccccc2)c2cccc3c2n(c1=O)CCC3	none (no result: Sa helicase inh)
O=C(O)CCCc1nc2ccccc2s1	none
CCCn1cnc2cc(NCc3ccccc3O)ccc21	none
Cc1[nH]c(=O)[nH]c(=O)c1/C=N/NC(=S)NCc1ccc(OC(C)C)cc1	none
O=c1[nH]c(=O)n(C2C[C@H](O)[C@@H](CO)O2)cc1C(F)(F)F (stereo not given in full)	none (no result: Sa helicase inh)
CN(C)CCNC(=O)c1ccc2c(c1)OCO2	none
Cc1cc(C(=O)/C(C#N)=N/Nc2cccc(Cl)c2)n(C(C)(C)C)n1	Sa growth inh 5.4
COc1cc(-c2nnc(SCc3nc4scc(-c5ccccc5)c4c(=O)[nH]3)o2)cc(OC)c1OC	none
COC(=O)c1c2c(n3ccc(C)cc13)C(=O)c1ccccc1C2=O	Sa growth inh 7.5
CS(=O)(=O)N1CCN(S(C)(=O)=O)CC1	none
Cc1ccc(C(C)C)c(OCCn2ccnc2)c1	none
Cn1nnnc1SCC(=O)NN1C(=O)NC(C)(c2ccccc2)C1=O (stereo not given)	none
CC(=O)N1CCc2cc(C(O)CN3CCN(C4CCCCC4)CC3)ccc21 (stereo not given)	none
CO/N=C(\C(=O)NC1C(=O)N2C(C(=O)OCOC(=O)C(C)(C)C)=C(/C=C\c3scnc3C)CSC12)c1csc(N)n1 (stereo not given)	Sa growth inh 5.1 (no result: Sa helicase inh)
NC(=O)COc1cccc2cccnc12	none
CCn1nc(C(=O)NC23CC4CC(CC(C4)C2)C3)c2ccccc2c1=O	none
O=c1ccn(C2OC(CO)C(O)C2O)c(=S)[nH]1 (stereo not given)	none
CCS(=O)(=O)c1ncc(Cl)c(C(=O)Nc2ccc(S(=O)(=O)N(C)c3ccccc3)cc2)n1	none (no result: Sa helicase inh)
CCOc1ccc(CCNC(=O)Cn2sc3nc(C)cc(C)c3c2=O)cc1	Sa growth inh 6.2
CC(C)(C)NC(=S)Nc1cccc(Cl)c1	none
O=C(/C=C(\O)c1ccccc1)C(F)(F)C(F)F	Sa growth inh -0.8
O=C(c1ccccc1)N(C(=O)c1ccccc1)c1ccccn1	none
O=C(OCc1ccc(F)cc1)c1cc(-c2ccco2)nc2ccccc12	Sa growth inh 6.6
O=C1C(Sc2ncn[nH]2)=C/C(=N/S(=O)(=O)c2ccc(F)cc2)c2ccccc21	Sa growth inh 1.1
S=C(Nc1ccc(Cl)c(Cl)c1)NC1CCCC1	Sa growth inh 1.3 (no result: Sa helicase inh)
Cc1oc2c(c1C(=O)NCc1ccccc1)C(=O)c1ccccc1C2=O	none
Cc1ccc(/C=C2\SC(=O)N(CCNC(=O)c3ccc(OCc4c(C)noc4C)cc3)C2=O)cc1	none
CCNc1nc(SCC(=O)NC(=O)NCc2ccccc2)nc2sc3c(c12)CCN(C)C3	none (no result: Sa helicase inh)
c1ccc(-n2nnnc2Oc2cccc3cccnc23)cc1	Sa growth inh -0.3
C=CCN(CC=C)S(=O)(=O)c1ccc(C(=O)Nc2nnc(-c3ccc(OC)cc3)o2)cc1	none
O=C(Oc1cccc2cccnc12)c1ccccc1	Sa growth inh 1.7!
CCN(CC)CC(O)COc1ccc(C(C)(C)CC)cc1C(C)(C)CC (stereo not given)	Sa growth inh -0.7
O=C1S/C(=C\c2ccc(Cl)cc2)C(=O)N1Cc1ccccc1	none
